hgDAF12 agonist: H. glycines DAF-12 receptor agonists, primary screen, cell-based, luminescence, HEK293, GAL4 fusion, UAS-luciferase. Nuclear hormone receptor DAF-12 (Heterodera glycines), GAL4 fusion. actives 1.8% (n = 370,000). activation, % at 6.8 µM. HEK293 GAL4-hgDAF12 UAS-luciferase reporter, agonist luminescence; normalized to butyrate control;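 active = activation above a cutoff set at the mean of all screened compounds plus 3 SD, cut at about 10% in these data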;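 note: 0% = DMSO wells and 100% = sodium butyrate wells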
DAX1 inh-1: DAX1 (NR0B1) inhibitors on StAR promoter, primary screen, cell-based, luminescence, SF-1 (NR5A1), full-length DAX-1 | HEK293T StAR-luciferase reporter, SF-1/DAX-1 repression relief | inhibition, % at 6.8 µM | actives 1.1% (n = 370,000) | AID 652010, 2013;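 active = inhibition above the mean over all tested compounds plus 3 SD, cut at about 3.6% in these data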;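 note: 0% = DAX-1 cells with DMSO and 100% = cells lacking DAX-1 with DMSO; higher inhibition means more luminescence from relief of DAX-1 repression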
ssDAF-12 act: S. stercoralis DAF-12 nuclear receptor activators, primary screen, cell-based, luminescence, HEK293, GRIP1 co-expression, lit1-tk-luc; Nuclear hormone receptor DAF-12 (Strongyloides stercoralis); AID 652126, 2013; actives 1% (n = 370,000); activation, % at 6.8 µM; HEK293 ssDAF-12/GRIP1 lit1-tk-luc reporter; % of 3 µM dafachronic acid response;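 active = activation above the mean over all tested compounds plus 3 SD, cut at about 0.9% in these data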;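 note: 0% = DMSO-only wells and 100% = 3 µM delta7-dafachronic acid wells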
hcDAF-12 act: H. contortus DAF-12 nuclear receptor activators, primary screen, cell-based, luminescence, HEK293, lit1-tk-luc reporter; HEK293 hcDAF-12 lit1-tk-luc reporter; 0% DMSO, 100% Δ7-dafachronic acid; activation, % at 6.8 µM; actives 1.4% (n = 370,000); AID 652067, 2013;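 active = activation above the mean of all tested compounds plus 3 SD, cut at about 5.5% in these data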;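 note: 100% = response to 3 µM Δ7-dafachronic acid high control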
DAX1 inh-2: DAX1 (NR0B1) inhibitors, primary screen, cell-based, HEK293, Gal4-DAX1, luciferase luminescence; Nuclear receptor subfamily 0 group B member 1 (Homo sapiens), P51843; HEK293 Gal4-DAX1 luciferase reporter; inhibition, % at 6.75 µM; actives 0.99% (n = 340,000); AID 504766, 2011;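 active = inhibition above the mean over all tested compounds plus 3 SD, cut at about 4.2% in these data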;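 note: 0% = DAX1-transfected cells with DMSO and 100% = empty-vector control cells with DMSO; inhibition shows as a rise in luminescence from relieved DAX1 repression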
Target sequence (P51843 207-470 limits assumed): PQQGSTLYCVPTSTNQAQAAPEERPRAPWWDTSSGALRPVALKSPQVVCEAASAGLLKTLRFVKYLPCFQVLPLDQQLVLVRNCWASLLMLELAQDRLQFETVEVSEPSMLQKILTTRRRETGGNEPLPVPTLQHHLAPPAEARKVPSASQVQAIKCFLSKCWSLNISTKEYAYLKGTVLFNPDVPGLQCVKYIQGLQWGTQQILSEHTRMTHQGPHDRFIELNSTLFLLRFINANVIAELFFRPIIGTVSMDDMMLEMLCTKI
AHR activator: AHR activators, primary screen, cell-based, luminescence, luciferase reporter, human; Aryl hydrocarbon receptor (Homo sapiens), P35869; AHR-responsive luciferase reporter cells; activation, % at 5 µM; actives 2.5% (n = 320,000); AID 2796, 2010; in the data active = activation above about 47%;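 note: 0% = vehicle wells and 100% = reference agonist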
The depositor's hits bear a star. This is a sample that favours compounds with a hit; in the whole collection about 5.7% have one here.

How did COc1cccc2oc3ccc(C#Cc4ccccn4)cc3c(=O)c12 do in these assays?
hgDAF12 agonist: 11.0*; DAX1 inh-1: 3.0; ssDAF-12 act: -0.2; hcDAF-12 act: 3.3; DAX1 inh-2: 2.5; AHR activator: 16.0

Results for COc1ccc(NC(=O)c2cc(S(=O)(=O)N3CCS(=O)(=O)CC3)ccc2Cl)cc1 ?
hgDAF12 agonist: 1.5; DAX1 inh-1: 0.1; ssDAF-12 act: -0.5; hcDAF-12 act: -1.9; DAX1 inh-2: 1.0; AHR activator: 2.1

What do the screens show for `Cn1cc(Br)c(C(=O)Nc2nccs2)n1`?
hgDAF12 agonist: 6.3; DAX1 inh-1: 1.1; ssDAF-12 act: -0.2; hcDAF-12 act: 5.6*; DAX1 inh-2: 0.4; AHR activator: 26.0

What do the screens show for `Cn1ccc(-c2ccccc2)n1`?
hgDAF12 agonist: -1.5; DAX1 inh-1: -0.4; ssDAF-12 act: -1.6; hcDAF-12 act: -1.7; DAX1 inh-2: 1.6; AHR activator: -0.8

Results for O=C(Nc1ccc2c(c1)CCC2)c1ccc(Br)o1 ?
hgDAF12 agonist: 12.7*; DAX1 inh-1: 2.2; ssDAF-12 act: 0.3; hcDAF-12 act: 5.8*; DAX1 inh-2: 2.9; AHR activator: 24.5

Results for O=C(COC(=O)CNS(=O)(=O)c1ccc(F)c(F)c1F)NC1CC1 ?
hgDAF12 agonist: 4.7; DAX1 inh-1: 0.9; ssDAF-12 act: -0.9; hcDAF-12 act: 0.3; DAX1 inh-2: -2.0; AHR activator: -0.8

What do the screens show for `Nc1ccc(C(=O)N/N=C/c2sc(N3CCOCC3)nc2-c2ccccc2)cc1`?
hgDAF12 agonist: -4.4; DAX1 inh-1: -1.4; ssDAF-12 act: -2.0; hcDAF-12 act: 2.4; DAX1 inh-2: -0.1; AHR activator: 28.2

How did Cn1nc(-c2ccccc2F)c2cc(C(=O)N3CCN(C(=O)c4ccco4)CC3)sc21 do in these assays?
hgDAF12 agonist: -3.1; DAX1 inh-1: -0.5; ssDAF-12 act: -1.2; hcDAF-12 act: -3.6; DAX1 inh-2: -1.5; AHR activator: 66.4*

How did Cc1ccc(-n2ncc3c(SCC(=O)Nc4cc(C)on4)ncnc32)c(C)c1 do in these assays?
hgDAF12 agonist: -1.0; DAX1 inh-1: -0.4; ssDAF-12 act: -0.8; hcDAF-12 act: 1.3; DAX1 inh-2: 0.8; AHR activator: 0.8

What do the screens show for `CCCCC(=O)N1C(C)CCC1C` (configuration not stated)?
hgDAF12 agonist: 2.0; DAX1 inh-1: 0.9; ssDAF-12 act: -1.0; hcDAF-12 act: 0.4; DAX1 inh-2: 0.4

Results for CCc1ccc(OCC(=O)NC(=S)Nc2ccc(Br)c(C)n2)cc1 ?
hgDAF12 agonist: -0.9; DAX1 inh-1: 0.4; ssDAF-12 act: -1.0; hcDAF-12 act: 3.6; DAX1 inh-2: 2.0; AHR activator: 11.8

How did Nc1cc(Cl)nc(N/N=C/c2ccccc2[N+](=O)[O-])n1 do in these assays?
hgDAF12 agonist: 7.3; DAX1 inh-1: 1.0; ssDAF-12 act: -1.0; hcDAF-12 act: 0.1; DAX1 inh-2: 1.0; AHR activator: 52.0*

How did Cc1cc(NC(=O)CN2C(=O)NC(c3ccccc3)(c3ccc(C)c(C)c3)C2=O)no1 (configuration not stated) do in these assays?
hgDAF12 agonist: -1.5; DAX1 inh-1: -0.9; ssDAF-12 act: -1.7; hcDAF-12 act: 0.3; DAX1 inh-2: 0.3; AHR activator: -0.8

How did CN(C)CCCNS(=O)(=O)c1ccc(N2CCN(Cc3ccc4c(c3)OCO4)CC2)c([N+](=O)[O-])c1 do in these assays?
hgDAF12 agonist: -4.0; DAX1 inh-1: -1.0; ssDAF-12 act: -2.0; hcDAF-12 act: -4.3; DAX1 inh-2: -0.8; AHR activator: -0.3

Results for COc1ccc(Cl)cc1NC(=O)COC(=O)C1COc2ccccc2O1 (configuration not stated) ?
hgDAF12 agonist: 1.2; DAX1 inh-1: 0.1; ssDAF-12 act: 1.0*; hcDAF-12 act: 5.5; DAX1 inh-2: 0.3; AHR activator: 23.8

What do the screens show for `Cn1cc(/C=N/NC(=O)COc2ccccc2[N+](=O)[O-])c2ccccc21`?
hgDAF12 agonist: -0.8; DAX1 inh-1: -1.6; ssDAF-12 act: -1.8; hcDAF-12 act: -1.3; DAX1 inh-2: -0.6; AHR activator: 58.4*

Results for CCCc1nc2ccc(C(=O)OC)cn2c1Cc1ccccc1 ?
hgDAF12 agonist: 0.7; DAX1 inh-1: 0.1; ssDAF-12 act: 1.0*; hcDAF-12 act: 5.3

How did O=C(N/N=C/c1cccc([N+](=O)[O-])c1)c1cnccn1 do in these assays?
hgDAF12 agonist: 1.7; DAX1 inh-1: 0.2; ssDAF-12 act: -0.9; hcDAF-12 act: 4.0; DAX1 inh-2: 0.3; AHR activator: 53.7*

Results for CC(=O)c1ccc(NC(=O)Nc2cccnc2)cc1 ?
hgDAF12 agonist: 4.7; DAX1 inh-1: 4.1*; ssDAF-12 act: 0.0; hcDAF-12 act: 1.1; DAX1 inh-2: 0.5

What do the screens show for `C/C=C(/CCC1NCCc2c1[nH]c1ccccc21)[Si](C)(C)C` (configuration not stated)?
hgDAF12 agonist: 2.9; DAX1 inh-1: -0.2; ssDAF-12 act: 1.3*; hcDAF-12 act: 3.9; DAX1 inh-2: 0.0

What do the screens show for `CC1CCN(CC(=O)n2c3c(c4ccccc42)CCCC3)CC1`?
hgDAF12 agonist: -0.9; DAX1 inh-1: 0.1; ssDAF-12 act: -0.8; hcDAF-12 act: 2.9; DAX1 inh-2: -1.0; AHR activator: 49.5*

Results for CCc1cccc(CC)c1NC(=O)CSc1nnc(C2CC2)n1C ?
hgDAF12 agonist: 0.6; DAX1 inh-1: 1.0; ssDAF-12 act: -1.1; hcDAF-12 act: 0.9; DAX1 inh-2: 0.0; AHR activator: 0.0

What do the screens show for `COc1cccc(CNC(=O)[C@H]2CCCN2C(=O)[C@H]2CCCN2C(=O)c2cccc(OC)c2)c1`?
hgDAF12 agonist: 0.2; DAX1 inh-1: -0.1; ssDAF-12 act: -0.9; hcDAF-12 act: -0.9

How did c1ccc2c(c1)nc(Nc1ccc3c(c1)OCO3)c1nnnn12 do in these assays?
hgDAF12 agonist: 5.0; DAX1 inh-1: 0.3; ssDAF-12 act: -0.4; hcDAF-12 act: 2.9; DAX1 inh-2: 0.1; AHR activator: 120.0*

What do the screens show for `COc1ccc(-c2nc3c4ccccc4ccn3c2Cc2ccccc2C(F)(F)F)cc1OC`?
hgDAF12 agonist: 4.0; DAX1 inh-1: -2.6; ssDAF-12 act: -0.3; hcDAF-12 act: 2.8

How did Cn1c(N)c(C(=O)COC(=O)Cc2ccc(F)cc2)c(=O)n(C)c1=O do in these assays?
hgDAF12 agonist: 0.2; DAX1 inh-1: 1.0; ssDAF-12 act: -0.9; hcDAF-12 act: 0.3; DAX1 inh-2: 0.0

Results for Cc1noc(C)c1S(=O)(=O)NCc1ccc(CN(C)C)cc1 ?
hgDAF12 agonist: -1.0; DAX1 inh-1: -0.4; ssDAF-12 act: -0.5; hcDAF-12 act: -0.2; DAX1 inh-2: 1.0; AHR activator: 0.1
